The nature of assay [1]: compounds binding Alexa647 anti-His antibody – biochemical, small-molecule microarray, 635 nm fluorescence, artefact control for SMM control protein annotation, primary screen (AID 1128).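 Further: score merges feature fluorescence with signal-to-noise for each printed compound spot.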 As to conditions: higher = more signal.
For assay [2], the system named is Human papillomavirus type 1a E7 protein (residues 1-88). Kind of assay: HPV1a E7 small-molecule binders, primary screen, biochemical, small-molecule microarray, residues 1-88, 635 nm (AID 1129). As to conditions: small-molecule microarray binding, fluorescence 635 nm; higher = more signal.
The target of assay [3] is Focal adhesion kinase 1 (Homo sapiens) (UniProt Q05397). Description: PTK2 protein binding on printed compound slides – biochemical, small-molecule microarray, 635/667 nm fluorescence, BSA, DTT, primary screen (AID 1130).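 Further: composite of spot emission at 667 nm and signal to noise over triplicate slides.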 The conditions noted are these: 635 nm fluorescence, higher = more signal.
Assay [4] concerns Fibrinogen (Alexa647-labelled). Description: Alexa647-fibrinogen binding to printed small molecules – biochemical, small-molecule microarray, 635/667 nm fluorescence, artefact control for SMM control-protein annotation, profiling panel (AID 1131).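 Further: z-score merges 667 nm fluorescence with per-spot signal-to-noise over triplicate slides.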 The conditions noted are these: fibrinogen-A647 binding fluorescence, higher = more signal.
The target of assay [5] is Follistatin (Homo sapiens) (UniProt P19883). Description: FST protein binding to printed compounds – biochemical, small-molecule microarray, 635/667 nm fluorescence, primary screen (AID 1132). The conditions noted are these: 635 nm fluorescence, higher = more signal.
Assay [6] deals with Fibroblast growth factor 2 (Homo sapiens) (UniProt P09038). Kind of assay: basic fibroblast growth factor binding to printed compounds – biochemical, small-molecule microarray, 635/667 nm fluorescence, primary screen (AID 1133). As to conditions: FGF2, fluorescence 635/667, higher = more signal.
Assay [7] in a line: JC-1 mitochondrial potential readout, lung cancer cells – cell-based, A549, JC-1 fluorescence, basal, 24 h, 100 nL, profiling panel (AID 1138).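 Further: A549 lung adenocarcinoma cells under basal conditions with no added stimulus; test concentration not given here.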 As to conditions: higher = more signal.
In the next assay the test system is Lefty1. Kind of assay: Lefty1 protein binding to printed compounds – biochemical, small-molecule microarray, 635/667 nm fluorescence, primary screen (AID 1139). As to conditions: fluorescence 635/667, higher = more signal.
The subject of assay [8] is wheat germ agglutinin (Triticum aestivum), Alexa647-labelled. Kind of assay: Alexa647-WGA lectin binding to printed small molecules – biochemical, small-molecule microarray, 635/667 nm fluorescence, artefact control for SMM control-protein annotation, profiling panel (AID 1140).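 Further: score merges 667 nm feature emission with signal to noise over triplicate slides.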 As to conditions: WGA-A647 binding, 635 nm fluorescence, higher = more signal.
For assay [9], the target named is Luciferin 4-monooxygenase (Photinus pyralis) (UniProt P08659). Description: inhibition of purified Photinus pyralis luciferase – biochemical, luminescence, purified enzyme, 2006 set, primary screen (AID 1141).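 Further: cell-free assay with purified firefly luciferase at 100 ng per well in PBS; test concentration not given here.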 The conditions noted are these: purified firefly luciferase, SteadyGlo luminescence, 30 min; higher = more signal, called active from +8 up or from −8 down.

Assay [10] concerns Wnt5a (protein binding on small-molecule microarray). Description: small molecules binding Wnt5a protein – biophysical, small-molecule microarray, 635/667 nm fluorescence, primary screen (AID 1142).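 Further: fluorescence read at 667 nm with signal to noise per printed feature.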 As to conditions: 635 nm fluorescence, higher = more signal.
The nature of assay [11]: ATP-based viability of Huh7 replicon cells – cell-based, CellTiter-Glo luminescence, basal, 48 h, cytotoxicity control for HCV replication inhibitor project, primary screen (AID 1143).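 Further: Huh7 hepatoma cells carrying a hepatitis C replication reporter with no stimulus; test concentration not given here.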 As to conditions: higher = more signal, called active from +8 up or from −8 down. On the technique in general: A replicon is a self-replicating genome or part of one, used to study replication in cells.

Assay [12] can be described thus: Pseudomonas biofilm growth suppression – PAO1 strain, BacTiter-Glo luminescence, LB-PBS, primary screen (AID 1144). As to conditions: P. aeruginosa PAO1 biofilm, 12 h, higher = more signal.
Assay [13] can be described thus: basal CRE-LacZ reporter activity in PC12 – cell-based, unstimulated, primary screen (AID 1145). The conditions noted are these: no forskolin, luminescence, 4.5 h, higher = more signal, called active from +8 up or from −8 down.
A short description of assay [14]: forskolin-driven CRE-LacZ activity in PC12 – cell-based, CRE-LacZ reporter, forskolin-stimulated, primary screen (AID 1146).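 Further: PC12 cells with 6xCRE LacZ reporter stimulated by forskolin 10 µM; beta-galactosidase reporter signal reflecting CREB driven transcription.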 The conditions noted are these: luminescence, 4.5 h, higher = more signal, called active from +8 up or from −8 down.
Assay [15] has as its target Streptavidin (Streptomyces avidinii) (UniProt P22629). Description: compounds binding control protein streptavidin – biophysical, small-molecule microarray, 635/667 nm fluorescence, artefact control for SMM compound annotation, primary screen (AID 1147).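 Further: signal reflects streptavidin binding to arrayed compounds as a control protein.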 As to conditions: higher = more signal.
A short description of assay [16]: probe aInhba binding on compound microarray – biochemical, small-molecule microarray, 635/667 nm fluorescence, primary screen (AID 1148).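 Further: score merges 667nm spot fluorescence with signal-to-noise for antibody binding to printed compounds.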 The conditions noted are these: higher = more signal.
For assay [17], the target named is Torsin-1A (Homo sapiens) (UniProt O14656). Description: TOR1A wild-type binding on microarray – cell lysate, small-molecule microarray, lysate, 635/667 nm, primary screen (AID 1149). The conditions noted are these: COS7 hTOR1A-WT lysate, 635 nm fluorescence, higher = more signal.
Assay [18] shares this target. Kind of assay: torsin A mutant lysate binding on microarrays – cell lysate, small-molecule microarray, COS7 lysate, 635/667 nm fluorescence, primary screen (AID 1150).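 Further: score pools 667 nm emission and signal to noise measuring lysate protein binding.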 The conditions noted are these: COS7 hTOR1A mutant lysate, 635 nm fluorescence, higher = more signal.
Assay [19] has as its system Sonic hedgehog protein (Shh). Kind of assay: Sonic hedgehog microarray binding compounds – biochemical, small-molecule microarray, 635/667 nm fluorescence, primary screen (AID 1151).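 Further: Shh protein binding to compounds spotted on small-molecule microarray slides; score combines spot fluorescence intensity with signal-to-noise across triplicate slides.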 The conditions noted are these: 635 nm fluorescence, higher = more signal.

Consider four compounds from PubChem BioAssay.

The source made the active and inactive calls. Unless noted, how the calls were made is not given here.

Sequence of Torsin-1A (Homo sapiens) (O14656 whole entry, looked up): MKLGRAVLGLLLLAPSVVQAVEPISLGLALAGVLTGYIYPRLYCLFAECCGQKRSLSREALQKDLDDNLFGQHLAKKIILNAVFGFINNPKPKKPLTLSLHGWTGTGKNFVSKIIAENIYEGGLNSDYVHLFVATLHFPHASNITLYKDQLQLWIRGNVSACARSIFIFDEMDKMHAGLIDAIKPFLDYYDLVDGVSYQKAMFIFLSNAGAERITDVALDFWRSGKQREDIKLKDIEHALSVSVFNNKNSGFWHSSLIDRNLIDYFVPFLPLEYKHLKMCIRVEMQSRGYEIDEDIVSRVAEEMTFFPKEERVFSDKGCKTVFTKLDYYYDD
Sequence of Fibroblast growth factor 2 (Homo sapiens) (P09038 whole entry, looked up): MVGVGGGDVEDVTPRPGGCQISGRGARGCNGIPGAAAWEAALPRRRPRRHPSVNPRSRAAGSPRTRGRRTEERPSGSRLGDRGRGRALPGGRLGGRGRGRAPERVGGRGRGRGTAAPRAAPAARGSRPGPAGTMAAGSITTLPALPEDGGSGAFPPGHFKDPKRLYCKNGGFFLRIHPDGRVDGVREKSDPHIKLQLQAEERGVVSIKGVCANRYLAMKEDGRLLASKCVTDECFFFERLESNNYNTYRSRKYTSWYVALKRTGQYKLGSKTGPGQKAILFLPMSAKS
Sequence of Streptavidin (Streptomyces avidinii) (P22629 whole entry, looked up): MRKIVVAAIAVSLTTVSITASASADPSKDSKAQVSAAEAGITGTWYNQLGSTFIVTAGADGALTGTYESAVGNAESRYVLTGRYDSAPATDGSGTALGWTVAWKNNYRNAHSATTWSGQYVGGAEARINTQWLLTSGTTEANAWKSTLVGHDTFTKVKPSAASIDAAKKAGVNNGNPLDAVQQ
Sequence of Luciferin 4-monooxygenase (Photinus pyralis) (P08659 whole entry, looked up): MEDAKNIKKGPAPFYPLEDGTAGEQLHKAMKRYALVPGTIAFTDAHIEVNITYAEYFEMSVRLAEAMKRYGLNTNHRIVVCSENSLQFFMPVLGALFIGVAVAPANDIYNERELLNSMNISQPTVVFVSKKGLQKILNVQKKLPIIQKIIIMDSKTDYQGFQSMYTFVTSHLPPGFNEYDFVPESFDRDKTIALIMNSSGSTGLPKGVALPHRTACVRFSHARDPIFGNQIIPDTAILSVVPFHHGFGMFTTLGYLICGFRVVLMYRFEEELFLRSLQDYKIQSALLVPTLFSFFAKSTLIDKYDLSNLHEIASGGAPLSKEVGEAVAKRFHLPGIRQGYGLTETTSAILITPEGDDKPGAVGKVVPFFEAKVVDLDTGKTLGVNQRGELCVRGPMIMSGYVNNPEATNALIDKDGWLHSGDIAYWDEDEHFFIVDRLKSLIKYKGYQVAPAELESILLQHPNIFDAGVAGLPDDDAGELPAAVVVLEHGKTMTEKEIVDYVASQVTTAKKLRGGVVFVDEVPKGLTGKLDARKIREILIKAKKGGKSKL
Sequence of Focal adhesion kinase 1 (Homo sapiens) (Q05397 whole entry, looked up): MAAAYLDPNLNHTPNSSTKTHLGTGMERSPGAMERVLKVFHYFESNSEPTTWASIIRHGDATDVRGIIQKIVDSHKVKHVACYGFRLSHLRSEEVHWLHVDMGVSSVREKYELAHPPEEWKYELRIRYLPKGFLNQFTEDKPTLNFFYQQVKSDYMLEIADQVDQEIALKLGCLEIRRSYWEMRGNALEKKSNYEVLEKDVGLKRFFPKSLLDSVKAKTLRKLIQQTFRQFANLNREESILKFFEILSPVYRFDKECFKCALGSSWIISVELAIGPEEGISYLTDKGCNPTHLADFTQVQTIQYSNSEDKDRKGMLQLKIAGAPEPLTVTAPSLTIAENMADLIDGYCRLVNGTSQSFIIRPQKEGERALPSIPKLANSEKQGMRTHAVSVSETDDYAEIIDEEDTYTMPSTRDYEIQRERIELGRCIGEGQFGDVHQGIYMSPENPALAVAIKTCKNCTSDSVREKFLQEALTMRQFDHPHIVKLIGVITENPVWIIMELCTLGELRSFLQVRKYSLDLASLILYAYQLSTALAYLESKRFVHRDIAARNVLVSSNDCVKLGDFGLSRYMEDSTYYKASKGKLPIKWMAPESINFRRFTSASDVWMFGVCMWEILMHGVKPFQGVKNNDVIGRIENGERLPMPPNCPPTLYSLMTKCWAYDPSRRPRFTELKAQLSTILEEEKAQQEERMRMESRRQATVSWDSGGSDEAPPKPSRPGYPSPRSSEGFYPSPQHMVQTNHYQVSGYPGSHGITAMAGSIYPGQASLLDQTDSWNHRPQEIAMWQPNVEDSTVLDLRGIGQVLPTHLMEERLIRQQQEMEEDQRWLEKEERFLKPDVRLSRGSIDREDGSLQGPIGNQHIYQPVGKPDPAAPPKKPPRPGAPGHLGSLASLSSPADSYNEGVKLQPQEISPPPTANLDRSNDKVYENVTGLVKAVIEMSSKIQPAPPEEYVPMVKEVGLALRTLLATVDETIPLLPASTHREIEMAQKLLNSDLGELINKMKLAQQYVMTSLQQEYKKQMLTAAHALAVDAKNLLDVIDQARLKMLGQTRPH
Sequence of Follistatin (Homo sapiens) (P19883 whole entry, looked up): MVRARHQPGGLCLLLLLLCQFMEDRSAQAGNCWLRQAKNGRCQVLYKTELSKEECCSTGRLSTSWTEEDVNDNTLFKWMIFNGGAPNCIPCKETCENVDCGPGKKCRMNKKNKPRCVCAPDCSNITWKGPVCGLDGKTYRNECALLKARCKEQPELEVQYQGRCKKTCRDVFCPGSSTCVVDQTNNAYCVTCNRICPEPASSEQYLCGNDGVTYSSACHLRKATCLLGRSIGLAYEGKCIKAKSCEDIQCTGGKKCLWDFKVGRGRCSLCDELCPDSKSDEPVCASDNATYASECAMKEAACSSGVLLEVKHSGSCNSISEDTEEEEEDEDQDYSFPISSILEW

Consider `CC(C)CCC[C@@H](C)[C@H]1CC[C@@]2(C)C3=C(CC[C@]12C)[C@@]1(C)CC[C@H](OC(=O)c2ccc(Br)cc2)C(C)(C)C1CC3` (stereo not given in full), for which the composite z-score in [1] is -0.242; in assay [2], 0.595; in assay [3], -0.172; in assay [4] it was 0.487; in assay [5] it was 0.485; in [6], 0.508. The composite z-score was 0.573 in the assay with Lefty1; 0.538 in [8]; 0.119 in [10]; 0.0916 in assay [15]; 0.054 in assay [16]; 0.276 with Torsin-1A (Homo sapiens) [17]. Further, the composite z-score was found to be 0.409 with Torsin-1A (Homo sapiens) [18] and 0.384 in assay [19]. Further, the z-score in assay [7] is 0.367; in assay [9], -1.28 (inactive); in [11] it was -1.17 (inactive); in assay [12] it was -0.784 (inactive); in assay [13] it was 0.21 (inactive); in assay [14] it was 0.168 (inactive).
As for `O=C(O)[C@]1(Cc2ccccc2)N=C(c2ccc(OCCCO)cc2)O[C@@H]1c1ccccc1`, the composite z-score in assay [1] was 1.03; in assay [2], -0.0591; in [3], 0.136; in assay [4], -0.0288; in assay [5], -0.431; in [6], -0.846. The composite z-score with Lefty1 was -0.296; in [8] it was -0.218; in assay [10], -0.159; in assay [15], -0.423; in assay [16], -0.119; with Torsin-1A (Homo sapiens) [17], -0.639. Also, the composite z-score is -0.411 with Torsin-1A (Homo sapiens) [18] and -1.78 in assay [19]. Besides, the z-score in assay [7] is -0.069; in assay [9] it was 0.779 (inactive); in [11], -1.14 (inactive); in assay [12] it was 0.534 (inactive); in assay [13] it was -0.445 (inactive); in [14], -0.471 (inactive).
As for `CCN(CC)c1ccc(N2CC=CC34O[C@@H]5/C=C\CCC(C)OC(=O)C5[C@H]3C(=O)N(CCO)[C@@H]4C2=O)cc1` (stereo not given in full), the composite z-score is 2.08 in assay [1]; -0.204 in [2]; 0.235 in assay [3]; -1.45 in assay [4]; -0.69 in assay [5]; -0.734 in assay [6]. For the same compound, the composite z-score with Lefty1 is -0.171; in assay [8] it was 0.144; in [10] it was -0.442; in assay [15], -0.21; in [16] it was -0.0774; with Torsin-1A (Homo sapiens) [17], -1.12. Moreover, the composite z-score in the assay with Torsin-1A (Homo sapiens) [18] is -1.25; in assay [19], 0.414. The z-score in [7] was 0.431; in [9], -0.801 (inactive); in assay [11] it was -1.33 (inactive); in assay [12], 0.655 (inactive); in assay [13], 0.195 (inactive); in assay [14], -0.295 (inactive).
As to `COc1cc(OC)c(C(O)C2C=CC3C(=O)N(c4ccccc4)C(=O)C3N2Nc2ccc(C#N)cc2)cc1Br` (stereo not given), the composite z-score is 1.36 in [1]; 1.02 in assay [2]; 0.707 in [3]; 0.674 in assay [4]; 1.22 in [5]; 0.217 in assay [6]. Also, the composite z-score in the assay with Lefty1 was -0.129; in assay [8] it was 1.13; in assay [10], 0.507; in assay [15] it was 1.9; in [16] it was 0.451; with Torsin-1A (Homo sapiens) [17], 0.367. The composite z-score is 0.99 with Torsin-1A (Homo sapiens) [18] and -0.186 in assay [19]. The z-score is 0.658 in [7]; 0.289 (inactive) in assay [9]; 0.411 (inactive) in [11]; -0.245 (inactive) in assay [12]; 2.17 (inactive) in assay [13]; -0.475 (inactive) in assay [14].
